JMJD2A Tudor inh: JMJD2A Tudor domain (human) inhibition; O75164; AlphaScreen JMJD2A-Tudor / H3K4me3 peptide binding; Potency, µM (series often up to 114 µM), hits mostly inhibitors; 390,000 compounds, 4.4% hits; AID 504339; further: nearly all actives have a fitted effect of over 50% in size
BAZ2B block: blocks human BAZ2B | AlphaScreen BAZ2B-H3K14Ac peptide displacement | Q9UIF8 | Potency, µM (titrated, usually from 114 µM), usual class: inhibitors | AID 504333 | 360,000 compounds, 4.4% hits; further: nearly all actives have a fitted effect of over 60% in size
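AlphaScreen displacement of biotin-H3(5-23)K14Ac peptide (50 nM final) from BAZ2B (50 nM final) in PBS pH 7.4, 0.01% Tween-20; complex preformed 30 min RT, then compounds (top 110 uM) 30 min RT, beads 20 min dark.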
L3MBTL1 inh: L3MBTL1 (human) inhibition; 230,000 compounds, 0.66% hits; AID 485360; Potency, µM (highest dose often 57.1 µM), usual class: inhibitors; AlphaScreen L3MBTL1–H3K9me1 peptide binding; Q9Y468; further: nearly all actives have a fitted effect of over 60% in size
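L3MBTL1 50 nM + b-AHA-H3(1-15)K9me1 75 nM, 30 min RT; compound added, 30 min RT; streptavidin donor/Ni-chelate acceptor beads 10 ug/mL each final, 30 min RT dark; AlphaScreen read.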
Sfp PPTase inh: inhibitors of Bacillus subtilis Sfp phosphopantetheinyl transferase; 310,000 compounds, 3.5% hits; Potency, µM, hits mostly inhibitors; Q9F4F7; Biochemical Sfp PPTase activity, qHTS;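 further: the enzyme is Sfp with the accession as filed and its product quenches rhodamine fluorescence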
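After 15 min at room temperature with compound, 15 nM Sfp received 5 uM rhodamine-CoA plus 12.5 uM BHQ-2-ybbR (50 mM Hepes pH 7.6, 10 mM MgCl2). Rate came from the fluorescence difference over 30 min, ex 525/em 598 nm.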
G9a block: inhibitors of human histone lysine methyltransferase G9a; Q96KQ7; G9a H3K9 monomethylation, AlphaScreen, 2 h; Potency, µM (doses to about 102 µM), usual class: inhibitors; 350,000 compounds, 8.8% hits; AID 504332; further: nearly all actives have a fitted effect of over 75% in size
Target sequence (Q96KQ7 913-1193 limits assumed): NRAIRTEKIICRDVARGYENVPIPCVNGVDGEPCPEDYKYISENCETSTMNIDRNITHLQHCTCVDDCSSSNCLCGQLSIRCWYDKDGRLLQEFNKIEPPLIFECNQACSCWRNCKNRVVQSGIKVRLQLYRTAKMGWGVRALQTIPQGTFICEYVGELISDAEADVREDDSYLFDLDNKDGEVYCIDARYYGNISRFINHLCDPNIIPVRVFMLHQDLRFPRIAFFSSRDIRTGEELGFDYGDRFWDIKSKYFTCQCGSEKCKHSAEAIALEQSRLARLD
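Methyltransferase reactions run at room temperature for 2 h (20 nM enzyme, 500 nM biotin-H3K9 peptide, 20 uM SAM) after a 15 min compound preincubation; product detected by AlphaScreen beads and anti-H3K9me1 antibody.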
HP1b chromo inh: HP1-beta chromodomain-methylated histone interaction inhibition; P83916; AlphaScreen HP1-beta / biotin-H3K9me3 peptide binding; Potency, µM (highest dose often 114 µM), usual class: inhibitors; 390,000 compounds, 0.56% hits; further: nearly all actives have a fitted effect of over 70% in size
Target sequence (P83916 whole entry, looked up): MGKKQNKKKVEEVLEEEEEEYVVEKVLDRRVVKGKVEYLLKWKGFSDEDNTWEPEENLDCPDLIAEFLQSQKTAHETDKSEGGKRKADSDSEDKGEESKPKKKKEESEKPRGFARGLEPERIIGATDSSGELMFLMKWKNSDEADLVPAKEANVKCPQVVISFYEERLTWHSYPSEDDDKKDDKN
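Compound inhibition of the preformed complex between 50 nM HP1-beta and 50 nM biotinylated H3K9me3 peptide was read by AlphaScreen. Buffer was PBS pH 7.4 with 0.01% Tween-20. Incubations ran 30 min at room temperature, with 10 ug/mL donor/acceptor beads.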
Hits are given with their value; – = inactive; ? = inconclusive; · = not tested or not shown; [ ] = dose if it differs, or a comment. An excerpt weighted towards active compounds, which were near 12% of everything screened. The call rests on the fitted dose curve; in most records, active means well fitted curve in the direction sought with a large enough effect; inconclusive means small, poorly fitted or top-dose-only effect, or another doubt; inactive means no such curve, though single readings can be large; an effect the other way counts as inactive or inconclusive.

SMILES	JMJD2A Tudor inh	BAZ2B block	L3MBTL1 inh	Sfp PPTase inh	G9a block	HP1b chromo inh
O=C(NCc1cccs1)C(Cc1ccccc1)n1cccc1 (configuration not stated)	–	–	–	–	45µM	–
CCN1CCOC(=O)C1CC(=O)Nc1ccc(Br)cc1 (configuration not stated)	–	–	·	·	2.51µM	–
COc1ccc(S(=O)(=O)NCC(c2ccco2)S(=O)(=O)c2cccs2)cc1F (configuration not stated)	–	–	·	·	–	–
CCOc1ccccc1-c1nnc2n1N=C(c1c(OC)cccc1OC)CS2	–	·	·	–	·	·
CCN1CCN(Cc2ccc(NC(=O)c3ccc(C)c(NC(=O)c4nccnc4N)c3)cc2C(F)(F)F)CC1	–	–	·	89µM	–[12.7 µM]	–
CC(=O)O[C@]1(C(C)=O)CC[C@H]2C3C=C(Cl)C4=CC(=O)[C@@H]5C[C@H]5[C@]4(C)C3CC[C@@]21C (some centres not stated)	·	·	·	·	–[12.7 µM]	·
Cc1cc(C)cc(NC(=O)Cn2c(=O)n(C(C)C)c(=O)c3oc4ccccc4c32)c1	–	–	·	·	–	–
COc1ccc(/C=C2\SC(=S)N(CCCC(=O)N3CCCCC3CCO)C2=O)cc1 (configuration not stated)	35µM	7.9µM	·	–	–[0.0925 µM]	–
COc1ccc(C(=S)N2CCOCC2)cc1OC(=O)c1cccc([N+](=O)[O-])c1	?	–	–	–	–	–
CCCCN(CC)CCNC(=O)CCn1cnc2onc(-c3ccc(F)cc3)c2c1=O	–	–	·	·	–	–
CCC(=O)NC1CCc2cccc(OC)c2C1 (configuration not stated)	·	·	·	–	?	·
O=C(O)CSc1c2c(nc3cc(C(=O)Nc4ccc(F)c(Cl)c4)ccc13)CCCC2	–	50µM	·	–	·	–
O=C(Nc1cccc(F)c1)N1CC2(CCN(C(=O)c3cccc(F)c3)CC2)C1	·	·	·	–	–[12.7 µM]	·
CC(=O)Nc1ccc(S(=O)(=O)Nc2ncccn2)cc1	–	·	?	–	–	–
CCN(CC)CCN1C(=O)/C(=C\c2ccc(Cl)c([N+](=O)[O-])c2)SC1=Nc1ccc(OC)cc1	18µM	10µM	·	45µM	11µM	11µM
Cn1cccc1/C=C(\C#N)C(N)=S	–	?	–	–	50µM	–
O=C(C1CCC(Cn2c(=O)c3sccc3n(Cc3ccccc3)c2=O)CC1)N1CCCCC1 (configuration not stated)	–	–	·	·	–	–
O=C(Nn1c(-c2ccc(Br)cc2)nc2ccccc2c1=O)c1cccnc1	35.5µM	·	·	–	–	–
Cn1c(=O)c2c(nc(CN3CCN(C(=O)c4ccco4)CC3)n2Cc2ccc(Cl)cc2)n(C)c1=O	–	?	–	–	50.1µM	–
[O-]/C(=C(\C(=S)Nc1ccc(SC(F)F)cc1)[n+]1cccc(CO)c1)c1ccc(Cl)s1	?	31.6µM	–	?	25.1µM	–
Nc1cc(Cl)nc(N/N=C/c2c(O)ccc3ccccc23)n1	–	–	–	–	–	–
COc1cccc(Cn2ncc3c4sc(B(O)O)cc4n(C)c3c2=O)c1	·	–	–	·	–[12.7 µM]	·
O=C(O)c1cccc(NC(=O)c2cn(-c3ccccc3)nc2-c2cccc(Br)c2)c1	–	–	–	–	–	–
CCOC(=O)c1sc2cc([N+](=O)[O-])cc(SCCO)c2c1N	–	–	–	–	–	–
CC(=O)NCCc1ccc(O)c(O)c1	·	·	·	·	2µM	·
SMILES	JMJD2A Tudor inh	BAZ2B block	L3MBTL1 inh	Sfp PPTase inh	G9a block	HP1b chromo inh
COc1cc(OC)c(NC(=O)N2CCc3cc(OC)c(OC)cc3C2CC(=O)O)cc1Cl (configuration not stated)	–	–	·	·	–[12.7 µM]	–
C=Cc1ccc(CN2C(=O)N(c3cccc(Cl)c3)S(=O)(=O)c3ccccc32)cc1	–	–	·	·	–	–
COc1ccc(Cc2nc3ccccc3n2CC(=O)N/N=C/c2ccc(O)cc2)cc1OC	–	–	–	–	–	–
O=[N+]([O-])c1nn(-c2ccc(Cl)cc2)n(O)c1=NCc1ccncc1	–	?	·	–	39.8µM	–
NC(N)=NCCC[C@@H](N)C(=O)NCC(=O)N[C@@H](CC(=O)O)C(=O)N[C@@H](Cc1c[nH]c2ccccc12)C(=O)O	·	·	·	–	·	·
NC(=O)CC(NC(=O)c1ccc(Br)cc1)c1ccc(N2CCN(c3ccc(F)cc3)CC2)c([N+](=O)[O-])c1 (configuration not stated)	–	–	·	–	–[12.7 µM]	–
O=C(c1cc2ccccc2oc1=O)N1CCN(c2ccc(Cl)cc2)CC1	–	–	·	·	–	–
CCN(CC)C(=O)NC1CC2CCCC(C1)N2Cc1ccccc1 (configuration not stated)	–	–	–	–	2.8µM	–
Cc1ccc(-n2c(Cc3cccs3)nnc2SCC(=O)Nc2ccc(F)c(F)c2)cc1	–	–	·	–	–	–
Nc1n[nH]c(=S)n1/N=C1/C(=O)Nc2ccccc21	2.5µM	–	–	11µM	1µM	16µM

Assay outcomes as filed in PubChem.
